# Screening data (PubChem BioAssay)
# PNC inhibitor: High Content Assay for Compounds that inhibit the Assembly of the Perinucleolar Compartment; PC3M PTB-GFP, PNC prevalence imaging, 16 h; hits give low values; activity change (PNC), negative = inhibition, % at 10 µM; 140,000 tested, 3.1% active;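 active = readout at or below -70, meaning at least 70% loss of cells showing the perinucleolar compartment, a nuclear body marking cancer cells; inconclusive = readout between -30 and a set limit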;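 also: plate controls were DMSO wells for no effect and camptothecin positive control wells for full effect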
#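 Compounds are pinned in duplicate onto adhered PC3M cells stably expressing GFP-tagged PTB and incubated 16 h at 37 C. Cells are then fixed, nuclei stained with Hoechst, and PNC-positive cells counted.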
# HPGD inh: qHTS Assay for Inhibitors of HPGD (15-Hydroxyprostaglandin Dehydrogenase); 150,000 tested, 4.3% active; 15-hydroxyprostaglandin dehydrogenase [NAD(+)] (Homo sapiens), P15428; purified HPGD, NADH fluorescence kinetic, PGE2 substrate; Potency, µM, inactives show at the top dose activity change, negative = inhibition, usual class: inhibitors; active = well fitted inhibition curve with a large enough effect, not every such curve was filed as active; inconclusive = small, poorly fitted or top-dose-only effect, or another doubt; inactive = no such curve, though single readings can be large or run the other way; also: potency is read from the fitted curve at half-maximal effect
# Target sequence (P15428 whole entry, looked up): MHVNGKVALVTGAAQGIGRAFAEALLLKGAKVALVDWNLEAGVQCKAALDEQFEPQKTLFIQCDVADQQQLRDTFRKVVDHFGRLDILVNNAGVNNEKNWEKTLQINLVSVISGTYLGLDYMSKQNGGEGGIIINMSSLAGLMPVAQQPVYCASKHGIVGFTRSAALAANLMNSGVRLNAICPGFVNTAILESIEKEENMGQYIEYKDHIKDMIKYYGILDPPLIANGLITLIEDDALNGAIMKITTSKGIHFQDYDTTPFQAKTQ
#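 20 nM HPGD preincubated 15 min at room temperature with compound in 50 mM Tris-HCl pH 8, 0.01% Tween 20. Started with 1 mM NAD+ and 30 uM prostaglandin E2; NADH fluorescence (360/450 nm) read 5 times over 30-s intervals, last minus first.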
# ALDH1A1 inh: qHTS Assay for Inhibitors of Aldehyde Dehydrogenase 1 (ALDH1A1) | Purified ALDH1A1, NADH fluorescence, propionaldehyde substrate | Potency, µM (titrated, usually from 75.3 µM), for the others: at the highest dose activity, negative = inhibition, most hits filed as inhibitors | 220,000 tested, 7.3% active | AID 1030, 2008; active = well fitted inhibition curve with a large enough effect, not every such curve was filed as active; inconclusive = small, poorly fitted or top-dose-only effect, or another doubt; inactive = no such curve, though single readings can be large or run the other way;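 also: potency is read from the fitted curve at half-maximal effect; plate controls were no enzyme wells and a reference inhibitor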
# IMPase inh: qHTS Assay for Identifying the Cell-Membrane Permeable IMPase Inhibitors; Inositol monophosphatase 1 (Rattus norvegicus), P97697; CHO-M1 cells, IP1 accumulation, HTRF TR-FRET ratio; inhibition (IP1 accumulation), % at 46.1 µM; 120,000 tested, under 10 active; active = well fitted curve in the direction sought with a large enough effect in the signal ratio, not every such curve was filed as active; inconclusive = small, poorly fitted or top-dose-only effect, or a change in a side signal; inactive = no such curve, though single readings can be large or run the other way; the % refers to the signal ratio;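 also: cells stimulated with carbachol in lithium chloride buffer; plate controls were DMSO basal wells for no effect and reference inhibitor wells for full effect; higher means more IMPase inhibition seen as more IP1 and lower FRET ratio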
# Target sequence (P97697 whole entry, looked up): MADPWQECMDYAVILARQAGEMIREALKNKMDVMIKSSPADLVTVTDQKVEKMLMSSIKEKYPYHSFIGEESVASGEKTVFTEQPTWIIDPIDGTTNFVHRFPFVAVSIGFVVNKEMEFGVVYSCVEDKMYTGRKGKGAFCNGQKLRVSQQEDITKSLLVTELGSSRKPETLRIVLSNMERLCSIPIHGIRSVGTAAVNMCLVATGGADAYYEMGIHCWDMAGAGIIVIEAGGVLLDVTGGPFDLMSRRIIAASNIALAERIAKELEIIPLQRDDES
#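 The IP-One HTRF competitive assay in carbachol-stimulated CHO-M1 cells quantifies cellular IP1. Compounds spanned up to 46 uM final, and activity is expressed as AC50 from concentration-response fits of the ratio and donor data.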
# IMPase Li inh: qHTS Assay for Identifying the Cell-Membrane Permeable IMPase Inhibitors: Potentiation with Lithium | CHO-M1 cells, IP1 TR-FRET (IP-One), carbachol + lithium | AID 1457, 2008 | 210,000 tested, 0.35% active | Potency, µM (top dose mostly 59.4 µM), for the others: top-dose activity, negative = IMPase inhibition, actives largely listed as inhibitors;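 also: IP1 builds up when IMPase is blocked and the TR-FRET signal falls; potency is read from the fitted curve at half-maximal effect; plate controls were basal vehicle for no effect and high inhibitor control for full effect; nearly all actives have a fitted effect of over 50% in size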
#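 CHO cells stably expressing M1 receptor (2000/well) were cultured 16–30 h, then exposed to compounds with a small lithium addition for 30 min at 37C. IP1 was measured by TR-FRET competition; AC50 from Hill fits.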
# ALOX12 inhib: qHTS Assay for Inhibitors of 12-hLO (12-human lipoxygenase) | Polyunsaturated fatty acid lipoxygenase ALOX12 (Homo sapiens), P18054 | purified 12-hLO, xylenol orange hydroperoxide absorbance | Potency, µM (top dose mostly 57.1 µM), without a hit: top-dose activity change, negative = inhibition, most hits filed as inhibitors | 150,000 tested, 0.12% active | AID 1452, 2008; also: potency is read from the fitted curve at half-maximal effect; nearly all actives have a fitted effect of over 55% in size
#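 Purified human 12hLO (150 nM), preincubated 15 min with compound, then 40 uM arachidonic acid for 30 min, room temperature, Hepes pH 7.0 with 0.01% Triton X-100. Hydroperoxide detected by ferrous iron/xylenol orange; 573/405 nm absorbance ratio gives reaction progress.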
# The depositor's hits bear a star; ? = inconclusive; nt = no result given; ! = a repeat was not active; [ ] = another dose, or the depositor's remark. Hits are enriched below; roughly 11% of the tested compounds scored in any of these assays. Unless noted, calls follow the shape of the dose curve; as a rule, active = well fitted curve in the direction sought with a large enough effect; inconclusive = small, poorly fitted or top-dose-only effect, or another doubt; inactive = no such curve, though single readings can be large; an effect the other way counts as inactive or inconclusive. Unless noted, % is scaled to controls: 0 for no effect and ±100 for the full control effect.
SMILES,PNC inhibitor,HPGD inh,ALDH1A1 inh,IMPase inh,IMPase Li inh,ALOX12 inhib
CC1CC[C@@]2(OC1)OC1C(O)C3C4CC[C@H]5CC(O[C@@H]6O[C@@H](CO)[C@H](OC7OC(CO)C(O)C(OC8OCC(O)C(O)[C@H]8O)[C@@H]7O[C@@H]7OC(CO)[C@H](O)[C@@H](O[C@@H]8OC(CO)C(O)C(O)C8O)C7O)C(O)C6O)C(O)C[C@]5(C)C4CC[C@]3(C)C1C2C (some centres not stated),nt,-4%,-4%,nt,43%,-2%
O=[N+]([O-])c1c(Cl)c(Cl)c(Cl)c(Cl)c1Cl,nt,-7%,2%,nt,18%,-1%
CC(C)c1ccc(N2C(=O)NC(=O)/C(=C\C=C\c3ccco3)C2=O)cc1,nt,nt,22%,nt,-5%,nt
C[C@@H](N)Cn1ccc2cc(F)c(Cl)cc21,nt,6%,2%,7,11%,-5%
CC(C)c1ccc(N2C(=O)NC(=O)/C(=C\c3cnc(-c4ccccc4)nc3)C2=O)cc1,?,25µM*,7.1µM*,6,0%[38.3 µM],-4%
CC(COc1ccccc1)N(CCCl)Cc1ccccc1 (configuration not stated),?,0%,28µM*!,nt,7%,-6%
C1=CC2C3C=CC(C3)C2C1 (configuration not stated),nt,-10%,22µM*,nt,-4%,-11%
C[C@]12CCC3C(CC[C@]4(O)C[C@@H](O)CC[C@]34C=O)[C@@]1(O)CC[C@@H]2C1=CC(=O)OC1 (some centres not stated),nt,-2%,-9%,-2,5%,3%
O=C(O)CC/C(=C\c1cc([N+](=O)[O-])ccc1Cl)c1nc2ccccc2s1,?,-14%,?,nt,1%,2%
CCOc1ccc(CC2C(=O)NC(=O)N(c3ccc(CC)cc3)C2=O)cc1 (configuration not stated),34,-13%,22µM*,?,27%[38.3 µM],-3%
CSCC[C@@H](N)P(C)(=O)O,nt,-2%,5%[13.5 µM],nt,-3%,1%[11.4 µM]
CC/C(=N\Nc1ccccc1)c1c(O)n(C)c(=O)n(C)c1=O,10,-9%,?,3,14%,-3%
NC[C@@H](O)CSP(=O)(O)O,nt,-7%,6%[13.5 µM],nt,1%,9%[11.4 µM]
COc1cc(CN2C(=O)NC(=O)C3(Cc4cc(C)ccc4N(C)C3)C2=O)cc(OC)c1 (configuration not stated),?,-18%,?,5,14%[38.3 µM],-7%
O=C(O)[C@H](Cc1cnc[nH]1)N1C(=O)c2ccccc2C1=O,nt,-1%,-7%[13.5 µM],nt,-8%,6%[11.4 µM]
CC(C)N1C(=O)/C(=C/C=C/c2ccco2)C(=O)N(Cc2ccco2)C1=O,?,32µM*,22µM*,-2,5%[38.3 µM],?
Cc1ccccc1C(=O)NNC(=S)NC(=O)COc1ccccc1,51,25µM*,7.1µM*,-4,18%[38.3 µM],?
O=[N+]([O-])c1ccc(N2CCNCC2)cc1N1CCCCCC1,nt,nt,4.5µM*,nt,30%,nt
COc1ccc2c(c1)[nH]c1c(C)nccc12,nt,?,5.6µM*,-1,-4%,-1%
Oc1ccc(Cl)cc1Cl,nt,-10%,-5%,nt,24%,-2%
CCN1C(=O)/C(=C/c2ccc(N(CC)CC)cc2OC)C(=O)NC1=S,nt,nt,10µM*,nt,175%,nt
CC1=C(/C=C/c2ccccc2)CCN(C)C1,23,-10%,11µM*,11,20%[38.3 µM],11%
Cc1ccc(OP(=O)(Oc2ccc(C)cc2)N2C=Cc3ccccc3[C@H]2C#N)cc1,nt,-6%,-11%[13.5 µM],nt,-2%,-14%[11.4 µM]
CN1CCC(O)(c2ccccc2)C(C(=O)c2ccccc2)C1 (configuration not stated),27,-4%,0.14µM*,11,8%[38.3 µM],-4%
C#CCN[C@@H](C)Cc1ccccc1,nt,nt,nt,-1,nt,-2%
SMILES,PNC inhibitor,HPGD inh,ALDH1A1 inh,IMPase inh,IMPase Li inh,ALOX12 inhib
O=[N+]([O-])c1ccc2c3c(cccc13)CC2,nt,-28%,3.2µM*,nt,6%,-26%
CC(C)=CCCC(C)C1CC[C@@]2(C)C3=C(CC[C@@]12C)C1(C)CCC(O)C(C)(C)C1CC3 (some centres not stated),nt,-9%,28µM*,nt,-8%,-1%
Clc1ccc(C(c2ccccc2Cl)C(Cl)(Cl)Cl)cc1 (configuration not stated),nt,-6%,22µM*,nt,-2%,0%
CCCCCC1C(=O)O[C@H](C)[C@@H](NC(=O)c2cccc(NC=O)c2O)C(=O)OC(C)C1OC(=O)CC(C)C (some centres not stated),nt,?,6%,nt,22%,-8%
CC(=O)[C@H]1[C@H](C#N)CC2C3CC=C4C[C@@H](O)CCC4(C)C3CCC21C (some centres not stated),nt,-3%,-2%,nt,16%,-1%[0.00818 µM]
Cc1cc(NC(=O)CCC(=O)N2CCC3(CC2)OCCO3)no1,-84*,-18%,-1%,-5,-5%[38.3 µM],0%
COc1ccc(NC(=O)c2c(C)nn(Cc3ccccc3Cl)c2Cl)cc1Cl,?,-8%,6%,6,7%,3%
CC(=NCc1cccnc1)c1c(O)n(-c2ccccc2)c(=O)[nH]c1=O,6,-3%,-2%,-2,-1%[38.3 µM],2%
Cc1cc(C)c(Cn2c(C(=O)O)c(C=O)c3ccccc32)c(C)c1,nt,nt,14µM*,nt,7%,nt
CN1CCN(c2ccc([N+](=O)[O-])c(NCc3ccco3)c2)CC1,57,-19%,3%,nt,1%,-2%
ClC(Cl)=C(Cl)Cl,nt,-5%,14%,nt,-4%,1%
COc1ccccc1N1C(=O)NC(=O)/C(=C\c2cnn(-c3ccccc3)c2)C1=O,nt,nt,8.9µM*,nt,9%,nt
C=CCn1c(=O)c(C=Nc2c(OC)cccc2[N+](=O)[O-])c(O)n(CCCC)c1=O,14,-14%,13µM*,nt,17%,-5%
C[C@H](c1ccccc1)N1CCN([C@@H](C)c2ccccc2)CC1,nt,-3%,-3%[13.5 µM],nt,12%,1%[11.4 µM]
CC[C@]1(OC(=O)CN)C(=O)OCc2c1cc1n(c2=O)Cc2cc3ccccc3nc2-1,nt,?,?,nt,-10%,1%[11.4 µM]
COc1ccc(/C=C2/C(=O)NC(=S)N(C3CC3)C2=O)cc1CN1C(=O)c2ccccc2C1=O,-8,14µM*,20µM*,-6,5%,-12%
CC(=NCc1cccnc1)c1c(O)n(Cc2ccccc2)c(=O)[nH]c1=O,15,28µM*,?,0,3%,-5%
COc1ccc(CN2C(=O)NC(=O)/C(=C\c3cc(OC)c(OC)c(OC)c3)C2=O)cc1,nt,nt,17%,nt,-2%,nt
CN(C)[C@@H]1C(=O)C(C(N)=O)=C(O)[C@]2(O)C(=O)C3=C(O)c4c(O)cccc4[C@](C)(O)[C@H]3C[C@@H]12,nt,-29%,-1%[13.5 µM],nt,1%,-4%[11.4 µM]
O=c1c2ccccc2nc(SCC2CCCCO2)n1-c1ccccc1 (configuration not stated),5,-8%,18µM*,nt,7%,-4%
CN(C)c1ccc(N(C)C)cc1,nt,-27%,?,nt,61%,-12%
CC/C=C\C/C=C\C/C=C\C/C=C\C/C=C\CCCC(N)=O,nt,-7%,-7%,nt,16%,1%
Cc1ccc(N2C(=O)NC(=O)/C(=C/c3cnc(-c4ccccc4)nc3)C2=O)cc1C,18,20µM*,?,nt,1%,-18%
